Among all 2,200 compounds or so, about 1,500 (68%) were called active. So high a share suggests a set chosen from earlier hits. Not all results are given here. A number with no mark means an inactive call. Cut-off read from the data, not from the text of the source: active = inhibition above about 23%; inactive = the rest.
Biological target: Perilipin-5 (Homo sapiens) + 1-acylglycerol-3-phosphate O-acyltransferase ABHD5 (Homo sapiens) (UniProt Q00G26+Q8WTS1)
Experiment: blockers of ABHD5 binding to perilipin-5 – biochemical, luminescence, confirmation (AID 651612);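 note: 0% = DMSO vehicle wells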
Conditions: biochemical ABHD5-PLIN5 interaction, at 4 µM, hits give high values

Chain of Perilipin-5 (Homo sapiens) + 1-acylglycerol-3-phosphate O-acyltransferase ABHD5 (Homo sapiens) (Q00G26 whole entry, looked up): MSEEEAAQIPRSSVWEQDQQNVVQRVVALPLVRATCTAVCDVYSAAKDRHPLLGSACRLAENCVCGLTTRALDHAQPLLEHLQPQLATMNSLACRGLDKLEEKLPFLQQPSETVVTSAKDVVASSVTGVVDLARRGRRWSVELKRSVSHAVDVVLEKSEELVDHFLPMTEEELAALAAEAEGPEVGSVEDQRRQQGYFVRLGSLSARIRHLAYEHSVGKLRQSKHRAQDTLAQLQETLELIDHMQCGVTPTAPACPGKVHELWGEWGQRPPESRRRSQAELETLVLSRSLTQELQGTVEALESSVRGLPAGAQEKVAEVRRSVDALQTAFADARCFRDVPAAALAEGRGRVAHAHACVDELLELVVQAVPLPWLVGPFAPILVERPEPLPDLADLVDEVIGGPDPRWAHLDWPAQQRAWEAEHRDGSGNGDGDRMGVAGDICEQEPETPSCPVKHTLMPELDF
Chain of Perilipin-5 (Homo sapiens) + 1-acylglycerol-3-phosphate O-acyltransferase ABHD5 (Homo sapiens) (Q8WTS1 whole entry, looked up): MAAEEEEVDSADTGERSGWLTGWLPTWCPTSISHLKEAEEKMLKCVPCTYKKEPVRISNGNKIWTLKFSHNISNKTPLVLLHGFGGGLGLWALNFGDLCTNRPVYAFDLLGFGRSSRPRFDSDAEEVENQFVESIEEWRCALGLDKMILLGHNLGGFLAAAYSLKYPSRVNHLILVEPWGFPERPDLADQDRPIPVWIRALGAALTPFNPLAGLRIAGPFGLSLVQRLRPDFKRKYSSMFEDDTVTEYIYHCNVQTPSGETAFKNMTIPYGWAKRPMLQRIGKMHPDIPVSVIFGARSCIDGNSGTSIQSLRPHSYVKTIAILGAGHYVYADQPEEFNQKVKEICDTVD

| SMILES | inhibition |
| --- | --- |
| O=C(NNc1c2ccccc2nc2ccccc12)c1cc2ccccc2cc1O | 35.2% (active) |
| COc1ccc(-c2cc(C(F)(F)F)nc(S(C)(=O)=O)n2)cc1OC | 52.6% (active) |
| CC1=CC(C)(C)Nc2ccc(OC(=O)C(Cc3ccccc3)N3C(=O)C4CCCCC4C3=O)cc21 (stereo unspecified) | -3.56% |
| O=C(Nc1ccccc1Cl)/C(Cl)=C(\Cl)S(=O)c1ccccc1 (stereo unspecified) | 101% (active) |
| Cn1sc(=O)c2cc(S(=O)(=O)NC3CC3)ccc21 | 34.2% (active) |
| O=C1C=CC(=O)N1c1ccc(N2CCCCC2)cc1 | 36.2% (active) |
| O=C(CCN1CCc2ccccc2C(O)(c2ccccc2)C1)c1ccc2c(c1)OCCO2 (stereo unspecified) | 51.6% (active) |
| O=C(CCl)Nc1ccc(Sc2ccc(NC(=O)CCl)cc2)cc1 | 40.2% (active) |
| Cc1nnnn1/C(=C\c1ccccc1)C(=O)OCC(=O)N1CC2(C)CC1CC(C)(C)C2 (stereo unspecified) | 54.9% (active) |
| O=[N+]([O-])c1c(NCCO)cc(Sc2nc3ccccc3s2)c2nonc12 | 51.7% (active) |
| CC(=O)c1ccc(NC(=O)CCc2nnc3ccc(NCc4ccco4)nn23)cc1 | 9.27% |
| COc1ccc(N/C=C(\C2OC(=O)c3ccccc32)[N+](=O)[O-])cc1 (stereo unspecified) | 9.16% |
| COc1ccc(C(C[N+](=O)[O-])n2nc(C)cc2C)cc1 (stereo unspecified) | 62.2% (active) |
| Cc1cccc(NC(=O)c2ccc3nsnc3c2)c1C | 2.22% |
| O=C1C(Cl)=C(Oc2ccccc2)C(=O)c2ccccc21 | 85.3% (active) |
| CC(=O)Nc1ccc(C=CC(=O)c2ccc([N+](=O)[O-])cc2)cc1 | 84.1% (active) |
| Cc1c(CCOC(=O)CC23CC4CC(CC(C)(C4)C2)C3)sc[n+]1Cc1ccc([N+](=O)[O-])cc1 | 16.8% |
| CC1=CC(C)(C)Nc2ccc(OC(=O)CN3C(=O)C4CCCCC4C3=O)cc21 (stereo unspecified) | 83.2% (active) |
| O=C1/C(=C\c2ccc([N+](=O)[O-])cc2)CS(=O)(=O)C/C1=C/c1ccc([N+](=O)[O-])cc1 | 103% (active) |
| CSc1nnc(NC(=O)c2nc(S(=O)(=O)Cc3ccc(C)cc3)ncc2Cl)s1 | 79.6% (active) |
| O=C1C=C(c2ccc(Cl)cc2)C(=O)N1Nc1ccccc1 | 102% (active) |
| O=C(N/N=C/C=C/c1ccco1)c1cccs1 | 40.2% (active) |

| SMILES | inhibition |
| --- | --- |
| COC(C/C=C/C(=O)[C@@H](C)OCc1ccccc1)OC | 41.6% (active) |
| Cc1ccc(NC(=O)Cn2sc3ccccc3c2=O)cc1 | 74% (active) |
| O=C(/C(=C/c1cccc(Cl)c1)c1nc2ccccc2[nH]1)c1ccccc1 | 98.9% (active) |
| COc1ccccc1-n1nnnc1S(=O)(=O)Cc1ccc(Cl)cc1 | 49.7% (active) |
| Cc1cccc(NC(=O)c2nc(S(=O)(=O)Cc3ccccc3)ncc2Cl)c1 | 90.7% (active) |
| COc1ccc(CCNC(=O)c2nnc(CS(=O)(=O)c3ccccc3)o2)cc1OC | 6.71% |
| Cc1ccc(CS(=O)(=O)c2ncc(Cl)c(C(=O)Nc3nnc(C)s3)n2)cc1 | 79.9% (active) |
| COC(=O)/C=C\C(=O)Nc1cccc([N+](=O)[O-])c1 | 83.5% (active) |
| CC(C)(C)C1C/C(=C/c2ccco2)C(=O)/C(=C/c2ccco2)C1 (stereo unspecified) | 77.8% (active) |
| CCN1/C(=C\c2ccc3ccccc3[n+]2CC)Sc2cc(C)ccc21 | 16.8% |
| N#Cc1ccccc1S(=O)(=O)N1CCN(Cc2c(O)ccc3ccccc23)CC1 | 53% (active) |
| Cc1ccc(SC(CC(=O)c2ccc(C(C)(C)C)cc2)C(=O)O)cc1 (stereo unspecified) | 36.4% (active) |
| Cc1cc(C)c(NC(=O)C[N+](C)(C)CC(O)COc2cccc3ccccc23)c(C)c1 (stereo unspecified) | 22.2% (active) |
| O=C1/C(=C\c2ccc(O)cc2)CCC1CNc1ccc(Cl)cc1 (stereo unspecified) | 25.6% (active) |
| COc1ccccc1C1/C(=C(/O)c2ccc(C)cc2)C(=O)C(=O)N1Cc1ccco1 (stereo unspecified) | 2.17% |
| CCn1c(SC)nc(O)c(C(c2ccc(OC)c(O)c2)c2c(O)nc(SC)n(CC)c2=O)c1=O | 62% (active) |
| Cc1ccn(C(CC(=O)c2ccc(Br)cc2)C(=O)O)n1 (stereo unspecified) | 6% |
| O=C(Cn1nc(CNc2ccc(Cl)cc2)[n+]2c1CCCCC2)c1ccc(Cl)cc1 | 19.8% |
| C[C@@H]1C[C@@H]2O[C@H]2/C=C\C=C\C(=O)Cc2c(Cl)c(O)cc(O)c2C(=O)O1 | 53.1% (active) |
| Cc1cc(C)nc(S/C=C/C(=O)c2ccccc2)n1 | 96.8% (active) |
| O=C(NC1CCCCC1)C(c1cc2ccccc2o1)n1c(=O)c(-c2ccco2)nc2ccccc21 (stereo unspecified) | 80.4% (active) |
| CCN(CCCNC(=O)c1ccc2c(c1)NC(=O)CN2C)c1cccc(C)c1 | 50.9% (active) |

| SMILES | inhibition |
| --- | --- |
| COc1cccc2sc(N(CCCN(C)C)C(=O)C(c3ccccc3)c3ccccc3)nc12 | 18.3% |
| O=C(/C=C/c1ccc(Cl)c([N+](=O)[O-])c1)c1ccc(O)cc1 | 90.2% (active) |
| CN(C)CCCNC(=O)/C=C/c1ccc(OCc2c(F)cccc2Cl)cc1 | 10.8% |
| CC(=O)N(c1ccc2oc(=O)sc2c1)S(=O)(=O)c1ccc(C)cc1 | -52.7% |
| Nc1cccc(OCCCCCOc2cccc(N)c2)c1 | 3.48% |
| Cc1cccc(C)c1NC(=O)C(Cl)C(=O)c1ccccc1 (stereo unspecified) | 68.9% (active) |
| CC1(Oc2ccccc2-c2ccno2)CCN(Cc2ccc(-c3ccccc3)o2)C1 (stereo unspecified) | 16.2% |
| O=C(/C=C/c1ccc(Cl)cc1Cl)c1cccnc1 | 98.6% (active) |
| CCS(=O)(=O)Nc1ccc(C2=NN(S(=O)(=O)c3ccc(F)cc3)C(c3ccco3)C2)cc1 (stereo unspecified) | 10.4% |
| COc1ccc(CNC(=O)/C(C#N)=C/c2cccc(OC)c2OC)cc1 | 56.6% (active) |
| Cc1nc(-c2ccccc2)sc1C(=O)/C=C/c1ccccc1 | 81.5% (active) |
| COC(=O)c1cnn2c(C(F)(F)F)cc(-c3ccco3)nc12 | 14% |
| Cc1ccc(Cc2c(-c3ccco3)nc3ccc(Cl)cn23)cc1 | 32.4% (active) |
| Cc1cc(-c2n[nH]c(=S)n2/N=C/C(Br)=C/c2ccccc2)n[nH]1 | 63% (active) |
| COc1ccc(/C=C/C(=O)c2ccc(NS(=O)(=O)c3ccc(C)cc3)cc2)cc1O | 55.4% (active) |
| CN1CCC[C@@H]1CCO[C@](C)(c1ccccc1)c1ccc(Cl)cc1 | 27.9% (active) |
| Cc1cc2c(c(=O)n1Cc1ccco1)C(c1ccccc1)C(C#N)=C(N)O2 (stereo unspecified) | 19% |
| CCOC(=O)C(=Cc1ccccc1)C(=O)c1ccccc1 | 98.5% (active) |
| C=C1C(=O)[C@]23C[C@H]1CCC2[C@@]1(C)C(C[C@@H]3O)[C@](C)(C(=O)O)CC[C@@H]1O (stereo partly specified) | 34.6% (active) |
| CCN1CCC(O)(/C=C/c2ccc(C)cc2)C(C(=O)/C=C/c2ccc(C)cc2)C1 (stereo unspecified) | 90.5% (active) |
| CC1(C)CCSC(/C=C/c2ccccc2)=N1 | 77.3% (active) |
| Cc1csc(NC(=O)NC2(C(F)(F)F)Oc3ccccc3O2)n1 | 92.4% (active) |

| SMILES | inhibition |
| --- | --- |
| O=c1[nH]c(/C=C\c2cccc(C(F)(F)F)c2)nc(O)c1[N+](=O)[O-] | 83.9% (active) |
| O=C(Nc1ccccc1)c1nnsc1S(=O)(=O)c1ccc(Cl)cc1 | 64.1% (active) |
| COc1ccc(-n2cc(CNC3CCOCC3)c(-c3cccc(F)c3)n2)cc1 | 2.9% |
| O=C(NNc1ccccn1)c1ccc(Cl)nc1 | 2.34% |
| C=C(C)C(=O)O[C@H]1C/C(C)=C\C(=O)/C=C(\C)[C@H](O)[C@@H]2OC(=O)C(=C)[C@@H]21 | 45.7% (active) |
| O=c1[nH][nH]c2c1[C@H](c1ccc(Cl)cc1)O[C@H](CCc1ccccc1)C2 | 2.53% |
| COc1ccc2c(c1)c(=Cc1ccc(N(C)C)cc1)c1cc(-c3ccccc3)[n+](C)n12 | 28.5% (active) |
| CC1Cc2ccccc2N1CC(=O)Nc1ccc(S(N)(=O)=O)cc1 (stereo unspecified) | 7.58% |
| Cc1cccc(C)c1NC(=O)C(c1ccc(C(F)(F)F)cc1)n1c(=O)c(-c2ccco2)nc2ccccc21 (stereo unspecified) | 80.6% (active) |
| CCN(CC)CCN(C(=O)c1ccc2c(c1)CCCC2)c1nc2c(OC)cccc2s1 | 7.79% |
| COC(=O)C1(C)NC(c2ccccc2OC)C2C(=O)N(c3ccccc3)C(=O)C21 (stereo unspecified) | -5.37% |
| OC(CNCC1CCCO1)Cn1c2ccc(Br)cc2c2cc(Br)ccc21 (stereo unspecified) | 12.6% |
| CC1(C(=O)NCc2cccc3ccccc23)CCN1Cc1ccc(-c2ccccc2)o1 (stereo unspecified) | 16.1% |
| c1ccc(CCC2=NCCn3cccc32)cc1 | 28.8% (active) |
| Cc1cccc(C)c1NC(=O)C(c1cccc2ccccc12)n1c(=O)c(-c2ccco2)nc2ccccc21 (stereo unspecified) | 53% (active) |
| Cc1ccc2nc(-c3ccco3)c(Cc3cccc(Cl)c3)n2c1 | 26.5% (active) |
| Cc1[nH]c(=O)c(C(=O)/C=C/c2ccccc2)c2c1CCCC2 | 56.5% (active) |
| Cc1ccc(NC(=O)c2cc(-c3ccc(C)o3)nc3ccccc23)nc1 | 24% (active) |
| CCCOc1ccc(C(=O)C(CCC(CNCC)C(=O)c2ccc(OCCC)cc2)CNCC)cc1 (stereo unspecified) | 19.7% |
| CCCCOC(=O)CNc1nnc(SCC(=O)OCC)[nH]c1=O | 69.3% (active) |
| COCCN(CCOC)c1nc(N)c2c(N)nc3c(c2c1C#N)CC(=O)N3Cc1ccc(Cl)cc1 | 32.1% (active) |
| O=C(O)c1ccc2c(c1)C(=O)N(c1ccc(/C=C/C(=O)c3ccccc3)cc1)C2=O | 94.7% (active) |

| SMILES | inhibition |
| --- | --- |
| CCOC(=O)C(=Cc1ccccc1OC)C(=O)OCC | 60.3% (active) |
| COc1ccc2sc(-c3ccccc3OC)c(-c3ccc(OCCN4CCCC4)cc3)c2c1 | 15.5% |
| CCc1ccc(NC(=O)CSc2nnc(-c3cnccn3)n2Cc2ccco2)cc1 | 19.6% |
| Cc1cccc(C=CC(=O)c2ccc(Cl)cc2)c1 | 84.9% (active) |
| O=C(Nc1nc(-c2ccco2)c(-c2ccco2)s1)c1ccco1 | 60.6% (active) |
| COC(=O)c1nc(NC(=O)c2ccc(C(C)(C)C)cc2)n[nH]1 | 10.3% |
| CCC(C(=O)OCCN(CC)CC)c1ccccc1 (stereo unspecified) | 79.4% (active) |
| C[C@@H](CN1CCC[C@H]1CN1C(N)=NC[C@@H]1Cc1ccccc1)N1C[C@@H](Cc2ccccc2)N(CCCC2CCCC2)C1=N | 11.3% |
| Cc1nc2sc(C(c3ccco3)N3CCOCC3)c(O)n2n1 (stereo unspecified) | 5.85% |
| COc1ccc2c(c1OC)C(=O)OC2Nc1nc(-c2ccccc2)cs1 (stereo unspecified) | 61.3% (active) |
| O=C(NCCOCc1ccc(Cl)cc1)c1ncn[nH]1 | 6.41% |
| Cc1cccc(CS(=O)(=O)c2ncc(Cl)c(C(=O)Nc3ccc(F)cc3)n2)c1 | 82.7% (active) |
| N#Cc1ccc(C(C(=O)NCc2ccccc2)n2c(=O)c(-c3ccco3)nc3ccccc32)cc1 (stereo unspecified) | 91.9% (active) |
| O=[N+]([O-])/C=C/c1ccc2c(ccn2Cc2ccccc2)c1 | 103% (active) |
| O=C(c1cccnc1)N(c1cc2sc(=O)oc2c2ccccc12)S(=O)(=O)c1ccccc1 | -3.41% |
| O=C(/C=C(O)/C=C/c1ccc(O)cc1)/C=C/c1ccc(O)cc1 | 63.4% (active) |
| Cc1ccc(-n2nc(-c3ccco3)cc2C(=O)NCc2cccnc2)cc1 | 38.1% (active) |
| NC(=O)c1nsc(C(=O)N(CC(=O)NCc2ccc(F)cc2)Cc2ccco2)c1N | 4.49% |

From PubChem BioAssay AID651612 (The Scripps Research Institute Molecular Screening Center, 2012)
